Experimental data published in PubChem BioAssay (Tox21).
Values without a mark were called inactive. Inconclusive results are not listed. A call without a number means that no potency is given here. Activity calls are given as the source filed them. Unless noted, the call rests on the fitted dose curve; in most records, active means well fitted curve in the direction sought with a large enough effect in the repeat runs; inconclusive means weak or mixed curves; inactive means no such curve, though single readings can be large; an effect the other way counts as inactive or inconclusive.

Experiments:
[1] = qHTS assay for small molecules that induce genotoxicity in human embryonic kidney cells expressing luciferase-tagged ATAD5 (AID 651632); further: nearly all actives have a fitted effect of over 15% in size; further: potency means the concentration at half of the fitted maximal effect
In short: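 ATAD5-luc HEK293T, 2,000 cells/well; cpd or DMSO pin-transferred; 16 hr, 37C/5% CO2; Amplite 30 min RT; luminescence.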

[2] = qHTS assay for small molecules that induce genotoxicity in human embryonic kidney cells expressing luciferase-tagged ATAD5 - cell viability (AID 651634; calls by dose curve; further: nearly all actives have a fitted effect of over 25% in size; further: potency means the concentration at half of the fitted maximal effect)
In short: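 Fluorescence from CellTiter-Fluor, reporting protease activity within live cells, served as the viability read-out. HEK293T cells carrying luciferase-tagged ATAD5 had been treated with compound for 15.5 hr at 37C.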

[3] = qHTS assay for small molecule disruptors of the mitochondrial membrane potential - cell viability (AID 720634; calls by dose curve; further: nearly all actives have a fitted effect of over 20% in size; further: potency means the concentration at half of the fitted maximal effect)
In short: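 Cells: HepG2, 2,000/well, attached overnight. Compound 1 hr, 37 C/5% CO2. +m-MPI dye, +CellTiter-Glo 30 min RT. Readout: luminescence (ATP).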

[4] = qHTS assay to test for compound auto fluorescence at 590 nm (red) in HepG2 cells (AID 720674)
In short: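 Seeding: 2,000 HepG2 cells/well, MEM/10% FBS, overnight 37 C. Dosing: compound vs DMSO. Incubation: 1 hr, 37 C, 5% CO2. Read: fluorescence 540 ex/590 em, Rose Bengal sodium as red reference.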

[5] = qHTS assay to test for compound auto fluorescence at 535 nm (green) in HepG2 cells (AID 720675)
[6] = qHTS assay to test for compound auto fluorescence at 460 nm (blue) in HEK293 cells (AID 720678)
In short: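 HEK293 cells (2,000/well, medium with 10% dialyzed FBS) attached 4-5 hr, then exposed to compound overnight at 37C, 5% CO2. Blue fluorescence read at 405/460 nm, with triamterene as reference fluorophore.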

[7] = qHTS assay to test for compound auto fluorescence at 590 nm (red) in HEK293 cells (AID 720679)
In short: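 HEK293 cells (2,000/well, 10% dialyzed FBS) attached 4-5 hr, then dosed with compound or DMSO and incubated overnight at 37C, 5% CO2. Red fluorescence read at 540/590 nm, Rose Bengal sodium as reference fluorophore.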

[8] = qHTS assay to test for compound auto fluorescence at 535 nm (green) in HEK293 cells (AID 720680)
[9] = qHTS assay to test for compound auto fluorescence at 460 nm (blue) in HEK293 cell free culture (AID 720681)
In short: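 Compounds were added to cell-free DMEM with 10% FBS and fluorescence read directly. The blue channel used 405 nm excitation and 460 nm emission, with triamterene as the reference fluorophore.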

[10] = qHTS assay to test for compound auto fluorescence at 535 nm (green) in HEK293 cell free culture (AID 720682)
In short: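 Using fluorescein as calibrant, autofluorescence was quantified at 485/535 nm in cell-free DMEM containing 10% FBS after pintool addition of compound or vehicle.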

[11] = qHTS assay to test for compound auto fluorescence at 590 nm (red) in HEK293 cell free culture (AID 720683)
In short: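 Cell-free wells of DMEM with 10% FBS received compound, and intrinsic fluorescence was read at excitation/emission 540/590 nm. Values expressed as equivalence to Rose Bengal sodium.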

[12] = qHTS assay to test for compound auto fluorescence at 590 nm (red) in HepG2 cell free culture (AID 720684)
In short: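 Compound was pinned into wells holding MEM with 10% FBS and no cells, and red fluorescence was read at Ex/Em 540/590 nm. Signal is expressed as auto fluorescence equivalency relative to Rose Bengal sodium.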

[13] = qHTS assay to test for compound auto fluorescence at 460 nm (blue) in HepG2 cell free culture (AID 720685)
In short: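 Compound (23 nL) or DMSO pinned into cell-free MEM with 10% FBS; blue fluorescence read at 405/460 nm excitation/emission, expressed as auto-fluorescence equivalency to triamterene.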

[14] = qHTS assay to test for compound auto fluorescence at 535 nm (green) in HepG2 cell free culture (AID 720686)
[15] = target: Glucocorticoid receptor (Homo sapiens) (UniProt P04150); assay: qHTS assay to identify small molecule agonists of the glucocorticoid receptor (GR) signaling pathway (AID 720691; active means well fitted activation curve with a large enough effect in the signal ratio in the repeat runs, not every such curve was filed as active; the % refers to the signal ratio); details: GR-bla HeLa, beta-lactamase reporter ratio, 18 h; activation: at 62.4 µM (top of the series) unless noted
In short: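 Fluorescence intensity from LiveBLAzer B/G FRET substrate (2 h, room temperature) reports beta-lactamase expression driven by the glucocorticoid response element in GR-bla HeLa cells after 18 h compound exposure at 37 C.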

[16] = target: Glucocorticoid receptor (Homo sapiens) (UniProt P04150); assay: qHTS assay to identify small molecule antagonists of the glucocorticoid receptor (GR) signaling pathway (AID 720692; active means well fitted inhibition curve with a large enough effect in the signal ratio in the repeat runs, not every such curve was filed as active; the % refers to the signal ratio; further: potency means the concentration at half of the fitted maximal effect)
In short: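 HeLa GR-bla cells; cmpd + dex 5 nM final, 18 h 37 C; LiveBLAzer B/G FRET substrate 2 h RT; fluorescence intensity read. Antagonist mode, qHTS.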

[17] = qHTS assay for small molecule agonists of the p53 signaling pathway - cell viability (AID 651633; calls by dose curve;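 further: p53RE-bla HCT reporter cells with a stable beta-lactamase p53 reporter; nearly all actives have a fitted effect of over 30% in size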)
In short: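 p53RE-bla cells were treated with compound for 16 hours at 37 C. Cytotoxicity was then measured as CellTiter-Glo luminescence after 30 min at room temperature.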

[18] = qHTS assay for small molecule disruptors of the mitochondrial membrane potential (AID 720635); further: potency means the concentration at half of the fitted maximal effect
In short: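 HepG2 cells exposed to compound 1 hr at 37C, then Mito-MPS dye 30 min. Ratio read of aggregate (540/590 nm) versus monomer (490/535 nm) fluorescence.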

[19] = qHTS assay to test for compound auto fluorescence at 460 nm (blue) in HepG2 cells (AID 720687)
In short: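 HepG2 cells in MEM with 10% FBS, attached overnight at 37 C, were exposed to compound or DMSO for 1 hr at 37 C, 5% CO2. Blue fluorescence was read at 405/460 nm, with triamterene as reference fluorophore.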

Chain of Glucocorticoid receptor (Homo sapiens) (P04150 whole entry, looked up): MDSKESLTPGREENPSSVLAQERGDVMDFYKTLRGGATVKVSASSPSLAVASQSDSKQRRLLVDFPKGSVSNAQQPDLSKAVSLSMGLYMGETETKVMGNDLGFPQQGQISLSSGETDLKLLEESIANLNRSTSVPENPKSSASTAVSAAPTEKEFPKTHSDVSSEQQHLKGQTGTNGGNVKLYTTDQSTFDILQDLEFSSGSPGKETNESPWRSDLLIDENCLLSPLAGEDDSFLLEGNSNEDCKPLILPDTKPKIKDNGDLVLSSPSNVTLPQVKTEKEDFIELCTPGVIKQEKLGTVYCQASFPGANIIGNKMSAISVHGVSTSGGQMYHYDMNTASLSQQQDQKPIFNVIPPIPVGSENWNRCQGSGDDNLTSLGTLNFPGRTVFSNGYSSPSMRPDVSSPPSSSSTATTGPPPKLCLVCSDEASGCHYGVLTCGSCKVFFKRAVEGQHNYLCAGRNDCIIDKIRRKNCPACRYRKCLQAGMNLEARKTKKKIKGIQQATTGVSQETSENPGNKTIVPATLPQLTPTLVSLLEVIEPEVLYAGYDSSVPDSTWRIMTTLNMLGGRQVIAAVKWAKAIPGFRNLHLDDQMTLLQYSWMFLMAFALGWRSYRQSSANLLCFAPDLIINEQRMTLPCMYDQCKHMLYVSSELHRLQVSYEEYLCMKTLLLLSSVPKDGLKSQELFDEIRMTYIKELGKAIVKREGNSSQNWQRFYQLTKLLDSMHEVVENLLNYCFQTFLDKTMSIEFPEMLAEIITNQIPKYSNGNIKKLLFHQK

Row | Compound | Potency [1] | Potency [2] | Potency [3] | Potency [4] | Potency [5] | outcome [6] | Potency [7] | outcome [8] | outcome [9] | outcome [10] | Potency [11] | Potency [12] | outcome [13] | Potency [14] | Potency [15] | Potency [16] | Potency [17] | Potency [18] | outcome [19]
1 | CN(C)CCN(Cc1ccccc1)c1ccccn1 | inactive | inactive | inactive | inactive | inactive | inactive | inactive | inactive | inactive | inactive | inactive | inactive | inactive | inactive | inactive | inactive | – | – | –
2 | CCc1cc(C2=C(C(=O)O)N(c3ccccc3C(F)(F)F)S(=O)(=O)c3ccccc32)cc2c1OCO2 | inactive | – | – | – | inactive | inactive | inactive | inactive | inactive | inactive | inactive | inactive | inactive | inactive | inactive | – | inactive | 48 µM (active) | inactive
3 | CCCCCCCCCCO[C@@H]1O[C@H](CO)[C@@H](O)[C@H](O)[C@H]1O | inactive | inactive | inactive | inactive | inactive | inactive | inactive | inactive | inactive | inactive | inactive | inactive | inactive | inactive | – | – | – | – | inactive
4 | S=C([S-])NCCNC(=S)[S-].[Mn+2] | inactive | inactive | inactive | – | inactive | inactive | – | inactive | inactive | inactive | inactive | inactive | inactive | inactive | inactive | – | – | – | inactive
5 | CCCCCCCC#N | inactive | inactive | inactive | inactive | inactive | inactive | inactive | inactive | inactive | inactive | – | inactive | inactive | inactive | inactive | – | – | – | inactive
6 | Nc1ccc(N)c2c1C(=O)c1ccccc1C2=O | inactive | 27.3 µM (active) | – | inactive | inactive | inactive | inactive | inactive | inactive | inactive | – | inactive | inactive | inactive | inactive | – | – | – | inactive
7 | CCCCc1nc2cccnc2n1Cc1ccc(-c2ccccc2-c2nnn[nH]2)cc1 | inactive | – | – | – | inactive | inactive | inactive | inactive | inactive | inactive | inactive | inactive | inactive | inactive | – | – | inactive | – | inactive
8 | ClCCOCCOCCCl | inactive | inactive | – | inactive | inactive | inactive | inactive | inactive | inactive | inactive | – | inactive | inactive | inactive | – | – | inactive | – | inactive
9 | COc1cc2c(cc1OC)C(C(C(=O)N(CCc1ccc(OC)c(OC)c1OC)CCc1ccc(OC)c(OC)c1OC)c1ccccc1)=NCC2 (configuration not stated) | inactive | – | inactive | inactive | inactive | inactive | inactive | inactive | inactive | inactive | inactive | inactive | inactive | inactive | – | – | inactive | – | inactive
10 | Cc1cccc(C)c1OCC(=O)N[C@@H](Cc1ccccc1)[C@@H](O)C[C@H](Cc1ccccc1)NC(=O)[C@H](C(C)C)N1CCCNC1=O | inactive | 26.6 µM (active) | inactive | inactive | inactive | inactive | inactive | – | inactive | inactive | inactive | inactive | inactive | inactive | inactive | 23.9 µM (active) | – | – | inactive
11 | CNCCCCOc1ccccc1Cc1ccccc1 | inactive | inactive | inactive | inactive | inactive | inactive | inactive | – | inactive | inactive | inactive | inactive | inactive | inactive | inactive | – | – | – | inactive
12 | O=C1CCCCCCCCCCCC(=O)OCCO1 | inactive | inactive | inactive | inactive | inactive | inactive | inactive | inactive | inactive | – | inactive | inactive | inactive | inactive | inactive | – | – | – | inactive
13 | O=C(O)C1(C(=O)Nc2ccc(Cl)cc2Cl)CC1 | 1.93 µM (active) | inactive | – | inactive | inactive | inactive | inactive | inactive | inactive | inactive | inactive | inactive | inactive | inactive | – | – | – | – | inactive
14 | O=C(Nc1ccccc1)c1ccccc1O | inactive | inactive | 27.3 µM (active) | inactive | inactive | inactive | inactive | inactive | inactive | inactive | inactive | inactive | inactive | inactive | inactive | – | – | 2.43 µM (active) | –
